Test results from paper PMC10668032, “Altered binding affinity of SIX1-Q177R correlates with enhanced WNT5A and WNT pathway effector expression in Wilms tumor”.
In all, about 33,000 sequences were measured (“e-score”: median about -0.053, highest 2% from about 0.38 on). Many of the other results were omitted from the sample, so the highest values are more common in it than they were.

Each sequence was assayed against T1, SIX1 homeodomain (reference allele) (human, UniProt Q15475 108-198) (assay: universal protein binding microarray; Universal all-10-mer PBM (8x60K, AMADID 030236), 300 nM GST-tagged protein, Alexa Fluor 488 anti-GST; buffer, salt, pH and temperature not stated (as in Berger); high values mean tight binding). Conditions: protein: ivt; tags: N-terminal GST; dsDNA, one strand shown.
T1 sequence: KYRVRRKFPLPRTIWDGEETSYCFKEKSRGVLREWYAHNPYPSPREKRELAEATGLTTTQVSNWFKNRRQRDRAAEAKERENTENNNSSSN
Method in brief: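 Duplicate protein binding microarrays (universal 'all 10-mer', 8×60K format) were incubated with GST-tagged homeodomains at 300 nM final concentration. Binding was quantified as 8-mer E-scores with the Universal PBM Analysis Suite.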
With ATATGGGA the binding signal was 0.319 ± 0.00531 E-score.
ATCCAGCA gave a binding signal of 0.198 ± 0.0454 E-score.
Work on ACTAGATC yielded a binding signal of 0.181 ± 0.003 E-score.
Sequence GATACCGA has a binding signal of 0.4164 ± 0.00268 E-score.
For TCTCATAA, the binding signal was 0.161 ± 0.0418 E-score.
In the case of CATCCACG, the binding signal is reported as 0.183 ± 0.0475 E-score.
ATCTCTCC gave a binding signal of 0.184 ± 0.128 E-score.
AGGTGTGA showed a binding signal of 0.204 ± 0.0237 E-score.
In the case of GATATTTA, the binding signal is reported as 0.157 ± 0.127 E-score.
ATATCCCG was tested, and the binding signal was 0.42 ± 0.0102 E-score.
ACACGGAT was tested, and the binding signal was 0.4012 ± 0.00112 E-score.
Work on ATACTAGA yielded a binding signal of 0.218 ± 0.0317 E-score.
Work on GATCACGC yielded a binding signal of 0.317 ± 0.0237 E-score.
ACCCGGCT gave a binding signal of 0.22 ± 0.0443 E-score.
Sequence GATCAGGA has a binding signal of 0.339 ± 0.0411 E-score.
Work on CATGAGAC yielded a binding signal of 0.296 ± 0.000976 E-score.
In the case of AGCGATAG, the binding signal is reported as 0.209 ± 0.0329 E-score.
Sequence CCTGATAG has a binding signal of 0.266 ± 0.022 E-score.
Sequence GATCAGTA has a binding signal of 0.347 ± 0.00373 E-score.
In the case of GGATACCA, the binding signal is reported as 0.426 ± 0.0353 E-score.
AGGTATTG gave a binding signal of 0.29 ± 0.0429 E-score.
For GAGATCTA, the binding signal was 0.172 ± 0.0177 E-score.
With TATCCGCA the binding signal was 0.4006 ± 0.00313 E-score.
For CTATAATC, the binding signal was 0.157 ± 0.0879 E-score.
CCATATCA was tested, and the binding signal was 0.472 ± 0.0124 E-score.
CGACACTC was tested, and the binding signal was 0.177 ± 0.0347 E-score.
CCGATCAC was tested, and the binding signal was 0.346 ± 0.0289 E-score.
In the case of GGGTGTTA, the binding signal is reported as 0.282 ± 0.0105 E-score.
Work on CCGATCTC yielded a binding signal of 0.316 ± 0.0192 E-score.
With CAGTGATA the binding signal was 0.417 ± 0.0231 E-score.
Work on ATCTGATC yielded a binding signal of 0.419 ± 0.0129 E-score.
In the case of CTCCATCA, the binding signal is reported as 0.157 ± 0.0276 E-score.
Sequence AGATGAGA has a binding signal of 0.224 ± 0.0832 E-score.
CCCGATCG was tested, and the binding signal was 0.323 ± 0.0723 E-score.
Work on CAATGATA yielded a binding signal of 0.418 ± 0.0312 E-score.
ATCTTCAG showed a binding signal of 0.153 ± 0.0288 E-score.
With ATAGCTAC the binding signal was 0.163 ± 0.0342 E-score.
ATCGAGTA was tested, and the binding signal was 0.226 ± 0.00853 E-score.
In the case of ATATGGAC, the binding signal is reported as 0.173 ± 0.0129 E-score.
CCATATTA gave a binding signal of 0.265 ± 0.0697 E-score.
Work on ATCCATGA yielded a binding signal of 0.273 ± 0.0349 E-score.
AGTAAGAT showed a binding signal of 0.191 ± 0.00535 E-score.
CAATACCC showed a binding signal of 0.387 ± 0.00788 E-score.
Work on ATCACATG yielded a binding signal of 0.269 ± 0.0277 E-score.
ATATCCGG gave a binding signal of 0.4206 ± 0.00416 E-score.
TATTGGCA showed a binding signal of 0.223 ± 0.0277 E-score.
With ATAGGCAG the binding signal was 0.184 ± 0.025 E-score.
CGCTATCC was tested, and the binding signal was 0.339 ± 0.0225 E-score.
ACGGATTC was tested, and the binding signal was 0.187 ± 0.0297 E-score.
ACCAGGGT showed a binding signal of 0.189 ± 0.0407 E-score.
CTGAGATC gave a binding signal of 0.253 ± 0.0174 E-score.
In the case of CACTGAGA, the binding signal is reported as 0.188 ± 0.00306 E-score.
AAAGGTAT was tested, and the binding signal was 0.337 ± 0.087 E-score.
ATCTCCTG gave a binding signal of 0.298 ± 0.00608 E-score.
With TGGGATAA the binding signal was 0.176 ± 0.0405 E-score.
In the case of CATATGAG, the binding signal is reported as 0.19 ± 0.0156 E-score.
With CGATATCA the binding signal was 0.444 ± 0.0437 E-score.
In the case of ATTATCGG, the binding signal is reported as 0.24 ± 0.012 E-score.
GTCCGATA showed a binding signal of 0.331 ± 0.0437 E-score.
For CCCAGATA, the binding signal was 0.302 ± 0.0141 E-score.
Work on CACTATCG yielded a binding signal of 0.211 ± 0.013 E-score.
ACGATATA gave a binding signal of 0.296 ± 0.0641 E-score.
Work on ATATCCCC yielded a binding signal of 0.457 ± 0.00651 E-score.
CGAGTATA gave a binding signal of 0.29 ± 0.0819 E-score.
GATCTCCA was tested, and the binding signal was 0.239 ± 0.0181 E-score.
Work on CTGTATTA yielded a binding signal of 0.18 ± 0.00737 E-score.
In the case of AGACGGTA, the binding signal is reported as 0.196 ± 0.0243 E-score.
ATCTGGGA gave a binding signal of 0.196 ± 0.00724 E-score.
In the case of AGCATATC, the binding signal is reported as 0.408 ± 0.0304 E-score.
ACACCCCG was tested, and the binding signal was 0.353 ± 0.0394 E-score.
In the case of AGCTATCG, the binding signal is reported as 0.284 ± 0.0882 E-score.
TCCTATCA gave a binding signal of 0.307 ± 0.0417 E-score.
Work on TCAATCCA yielded a binding signal of 0.163 ± 0.0587 E-score.
AGGGGCGG was tested, and the binding signal was 0.174 ± 0.127 E-score.
Sequence ACGATACT has a binding signal of 0.439 ± 0.00647 E-score.
With ATACTTAC the binding signal was 0.218 ± 0.0954 E-score.
In the case of AGTGATCG, the binding signal is reported as 0.25 ± 0.00845 E-score.
ATCCCGAG showed a binding signal of 0.257 ± 0.025 E-score.
GGATCGCC was tested, and the binding signal was 0.342 ± 0.0494 E-score.
CGATAGGA gave a binding signal of 0.26 ± 0.0286 E-score.
Sequence CGATCTAG has a binding signal of 0.1577 ± 0.00153 E-score.
ATCGATAG gave a binding signal of 0.2745 ± 0.00192 E-score.
Sequence CCTATCTC has a binding signal of 0.227 ± 0.035 E-score.
With AGTATAGA the binding signal was 0.195 ± 0.0499 E-score.
CTAGTATA showed a binding signal of 0.242 ± 0.0487 E-score.
With GCGGTGTA the binding signal was 0.336 ± 0.0311 E-score.
In the case of AGGGATCC, the binding signal is reported as 0.386 ± 0.0382 E-score.
ATCATATA gave a binding signal of 0.271 ± 0.0327 E-score.
ATATGGAT gave a binding signal of 0.371 ± 0.00838 E-score.
For ATCCCATC, the binding signal was 0.297 ± 0.0291 E-score.
For ATCCCCTG, the binding signal was 0.3344 ± 0.00285 E-score.
ATATCGGC showed a binding signal of 0.394 ± 0.011 E-score.
For AAGATCAC, the binding signal was 0.239 ± 0.0239 E-score.
Sequence ACTACGAT has a binding signal of 0.1669 ± 0.00123 E-score.
